About 83,000 compounds went through this panel and 20% of them were active in at least one assay; those are over-represented in the sample as a whole.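 48-hour exposure, single concentration, 96-well plates; percent growth endpoint where 0 means no net growth. Active: below 10.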 A number with no mark means an inactive call. The source made the active and inactive calls.
How the values were obtained:
Assay in all cases: NCI-60 one-dose screen, 48 h (100 = growth as untreated, 0 = no growth, -100 = all killed)
[1] = test system: SNB-75 CNS; settings: 10 µM
[2] = test system: SNB-19 CNS; settings: 10 µM
[3] = test system: PC-3 prostate; settings: 10 µM
[4] = test system: UACC-62 melanoma; settings: 10 µM unless noted
[5] = test system: LOX IMVI melanoma; settings: 10 µM
[6] = test system: SK-MEL-28 melanoma; settings: 10 µM
[7] = test system: SN12C renal; settings: 10 µM
[8] = test system: UO-31 renal; settings: 10 µM
[9] = test system: TK-10 renal; settings: 10 µM unless noted
[10] = test system: ACHN renal; settings: 10 µM
[11] = test system: CAKI-1 renal; settings: 10 µM
[12] = test system: MOLT-4 leukemia; settings: 10 µM
[13] = test system: HT29 colon; settings: 10 µM
[14] = test system: U251 CNS; settings: 10 µM
[15] = test system: SK-MEL-2 melanoma; settings: 10 µM
[16] = test system: EKVX NSCLC; settings: 10 µM
[17] = test system: A498 renal; settings: 10 µM
[18] = test system: CCRF-CEM leukemia; settings: 10 µM
[19] = test system: SK-MEL-5 melanoma; settings: 10 µM

Compound	growth [1]	growth [2]	growth [3]	growth [4]	growth [5]	growth [6]	growth [7]	growth [8]	growth [9]	growth [10]	growth [11]	growth [12]	growth [13]	growth [14]	growth [15]	growth [16]	growth [17]	growth [18]	growth [19]
CC(C(=O)O)(C1CCCCC1)C1(O)CCCCC1 (stereo unspecified)	85.2%	111%	94.9%	113%	95.3%	107%	100%	84.9%	91.1%	107%	96.7%	94.3%	–	–	–	–	–	–	–
CCOc1ccc(I)cc1	91.4%	104%	88.4%	95.2%	100%	107%	97.1%	89%	112%	110%	113%	115%	106%	103%	130%	105%	101%	121%	–
Cc1ccc(C(O)C2CC2)cc1 (stereo unspecified)	88.9%	96.7%	94.5%	98.8%	100%	106%	102%	88.5%	116%	104%	91.9%	100%	104%	100%	104%	–	87.5%	91.7%	103%
COc1cc(CN)ccc1O	88.8%	94.9%	100%	90.1%	89.8%	117%	81.7%	82.7%	88.4%	96%	–	134%	91.8%	96%	–	71.3%	128%	93.1%	102%
COc1ccc(OC)c(/C=C2\CCc3ccccc3C2=O)c1	17.4%	38.6%	47.6%	43.5%	35.6%	64.9%	61.7%	61.1%	89.5%	52.7%	39.1%	23%	12.8%	–	43.1%	50%	20.2%	28.3%	52.9%
COc1cccc(Sc2ccc([N+](=O)[O-])c3no[n+]([O-])c23)c1	31.8%	83.3%	59.4%	53.2%	28.9%	55%	74.4%	-21.5% (active)	60.3%	9.88% (active)	64.8%	0.692% (active)	–	–	86.2%	91.9%	98%	-19.5% (active)	88.9%
N#C/C(=C\c1cc(O)c(O)c(O)c1)C(N)=O	-17.7% (active)	101%	46.5%	98.1%	92.3%	–	107%	110%	116%	96.6%	93.6%	73.1%	103%	93%	123%	97.4%	119%	74%	101%
Cc1cc(/C=C/c2ccc3cc(N(C)C)ccc3[n+]2C)c(C)n1-c1ccccc1	-1.13% (active)	9.5% (active)	-7.89% (active)	–	-38% (active)	-63.9% (active)	-25.7% (active)	–	-5.02% (active)	-83.5% (active)	-31% (active)	0.162% (active)	4.1% (active)	-11.9% (active)	-51.6% (active)	0.119% (active)	-25% (active)	0.765% (active)	-96.8% (active)
C/C=C/CC(C)C(O)C1C(=O)NC(CC)C(=O)N(C)CC(=O)N(C)C(CC(C)C)C(=O)NC(C(C)C)C(=O)N(C)C(CC(C)C)C(=O)NC(C)C(=O)NC(C)C(=O)N(C)C(CC(C)C)C(=O)N(C)C(CC(C)C)C(=O)N(C)C(C(C)C)C(=O)N1C (stereo unspecified)	–	41.7%	11.7%	2.53% (active)	0.362% (active)	-36.4% (active)	27.4%	24.1%	31.3%	16.8%	31%	-4.07% (active)	-37.2% (active)	29.7%	-36.5% (active)	26.7%	-5.73% (active)	–	2.67% (active)
CN(C)c1ccc2nc3ccc(=N)cc-3sc2c1	22.3%	81.1%	12.3%	36%	–	82.9%	57.3%	57.3%	105%	53%	–	–	85.3%	–	–	–	55.8%	–	0.247% (active)
Cc1cc2nc(CC(=O)c3ccccc3)c(=O)[nH]c2cc1C	117%	–	88.4%	74.9%	96.2%	109%	93.8%	–	149%	93.8%	76.2%	89%	97.5%	95.4%	102%	55.5%	127%	88.5%	96.1%
C#CC(C)(O)c1ccc(Cl)cc1 (stereo unspecified)	98.8%	106%	–	-18.6% (active)	94.5%	110%	113%	99.4%	106%	110%	103%	107%	102%	97.8%	106%	98.6%	98%	103%	101%
CCNCCCCNCCCCNCCCCNCCCCNCC	–	81.1%	84.6%	72.8%	75.3%	–	115%	–	63.6%	80.4%	77.7%	151%	72.1%	95.5%	97.1%	76.2%	129%	128%	73.8%
COc1cc([C@@H]2c3cc4c(cc3[C@H](O)[C@H]3COC(=O)[C@H]23)OCO4)cc(OC)c1OC	30.6%	34.7%	23.3%	40.5%	22%	58.8%	32.9%	48.2%	51.4%	34.6%	–	-6.06% (active)	4.93% (active)	16.5%	–	38.8%	-10.2% (active)	6.58% (active)	-25% (active)
CCCC(C)OCC(=O)O (stereo unspecified)	85.8%	100%	98.4%	110%	99.1%	97.9%	103%	86.6%	119%	102%	97.5%	95%	109%	93.5%	104%	–	103%	101%	99.8%
O=C(O)CCC(=O)OC(C1CO1)C(OC(=O)CCC(=O)O)C1CO1 (stereo unspecified)	94.7%	111%	–	111%	97.1%	110%	109%	85.3%	93.2%	101%	106%	99.8%	100%	95.7%	–	–	80.5%	101%	98.8%
O=C(O)CNC(=O)c1ccccc1	–	–	–	–	–	–	–	–	–	–	–	–	–	96.6%	–	93.4%	–	–	–
CC(C)C1CCCCC1O (stereo unspecified)	108%	104%	98.3%	102%	96.3%	116%	102%	–	110%	93.5%	101%	148%	106%	100%	107%	81.9%	97.2%	99.3%	103%
COc1cc(C(N)=O)cc(OC)c1OC	86.6%	99.2%	–	94.2%	104%	116%	96.1%	82.5%	111%	105%	91%	84.5%	102%	96.5%	114%	102%	–	103%	106%
CC(C)CCCC(=O)O	95.4%	101%	–	107%	105%	99%	106%	95.4%	105%	104%	105%	119%	104%	103%	102%	–	86.8%	101%	97.2%
CCOC(=O)c1[nH]c(C)c(C(C)=O)c1C	78.2%	94.4%	–	100%	82.2%	97.4%	90.8%	79.3%	98.4%	97%	87.3%	59.1%	93%	91.2%	122%	100%	91%	91.6%	93.4%
COc1ccc(C(=O)C(Br)C(Br)C(=O)O)cc1 (stereo unspecified)	87.4%	–	110%	98.4%	97.7%	108%	98.6%	102%	–	–	112%	105%	117%	104%	94%	–	101%	–	101%
COc1cc2nc3cc([N+](=O)[O-])ccc3c(Cl)c2cc1OC	104%	106%	90.9%	74.8%	105%	108%	97.7%	–	95.2%	91.9%	101%	107%	105%	89.1%	–	83.3%	7.26% (active)	–	99.1%
CC(C)=CC(=O)OC(=O)C=C(C)C	90.3%	104%	98.4%	98.2%	109%	102%	100%	94.5%	102%	105%	108%	101%	111%	102%	–	–	124%	–	98.8%
CCOC(=O)C(C#N)Cc1ccccc1 (stereo unspecified)	99.1%	100%	90.2%	111%	107%	120%	103%	94.5%	106%	110%	98.7%	123%	104%	112%	–	114%	114%	102%	–
COc1cc(C2c3cc4c(cc3C3OC(=O)C2C3CO)OCO4)cc(OC)c1OC (stereo unspecified)	53.4%	46.6%	19.2%	29.7%	7.4% (active)	49.4%	23.8%	38.2%	49.6%	–	–	-9.4% (active)	–	19.7%	7.33% (active)	–	-7.83% (active)	-7.15% (active)	-0.321% (active)
CN(C)CCN(C)CC(C)(C)C(=O)/C=C/c1ccc(Cl)cc1	12.2%	–	–	-46.4% (active)	-96.4% (active)	-11.2% (active)	2.97% (active)	–	0.991% (active)	-27.3% (active)	8.74% (active)	-14.7% (active)	-16.7% (active)	-1.73% (active)	-25.6% (active)	-19.1% (active)	10.4%	-9.31% (active)	–
Cc1cc(NC(=O)CSCC(=O)O)no1	102%	–	98.6%	94.7%	103%	108%	101%	–	86.6%	105%	90%	103%	–	101%	122%	93.8%	120%	107%	–
